Experiment [1] can be described thus: NCI Yeast Anticancer Drug Screen. Data for the rad50 strain (AID 155).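 Also: 0% = growth of vehicle-only cultures of the same strain.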 Particulars: S. cerevisiae rad50 strain growth inhibition, active compounds read high. In a few lines: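 Readout: growth inhibition relative to vehicle-treated cultures. Compound exposure was carried out in a genetically defined yeast strain deficient in DNA damage repair.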
Experiment [2] in a line: NCI Yeast Anticancer Drug Screen. Data for the mec2-1 strain (AID 157). Particulars: S. cerevisiae mec2-1 strain, active compounds read high. In a few lines: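 Yeast mec2-1 mutant treated with compound. Readout: growth inhibition vs vehicle controls.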
Experiment [3] is described as follows: NCI Yeast Anticancer Drug Screen. Data for the sgs1 mgt1 strain (AID 161).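 Also: 0% = growth of cultures given vehicle only.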 Particulars: S. cerevisiae sgs1 mgt1 strain, active compounds read high. An outline of the steps:
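Test agents were incubated with a DNA-repair-mutant yeast strain. Growth was then read and compared against vehicle-treated controls.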

The nature of experiment [4]: NCI Yeast Anticancer Drug Screen. Data for the cln2 rad14 strain (AID 165).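 Also: 0% = growth equal to vehicle treated cultures.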 Particulars: S. cerevisiae cln2 rad14 strain, active compounds read high. An outline of the steps:
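cln2 rad14 yeast strain; compound exposure; growth inhibition read vs vehicle controls.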

Experiment [5] is described as follows: NCI Yeast Anticancer Drug Screen. Data for the bub3 strain (AID 167). Particulars: S. cerevisiae bub3 mutant strain, active compounds read high. In a few lines: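 Readout: yeast growth inhibition, expressed relative to vehicle-only wells. The test organism is a mutant strain from a panel with lesions in DNA repair or checkpoint genes.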
The nature of experiment [6]: NCI Yeast Anticancer Drug Screen. Data for the mlh1 rad18 strain (AID 175). Particulars: S. cerevisiae mlh1 rad18 strain growth inhibition, active compounds read high. In a few lines:
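Yeast w/ defined DNA-repair lesions; compound exposure; growth vs vehicle controls → % inhibition.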

Setting [7] is: at 5.0 µM (retest, dose inferred, filed as 0.5).
The mark [8] stands for this setting: at 50.0 µM (retest, dose inferred, filed as 5.0).

The text below walks through data of PubChem BioAssay (NCI).

This is part of a sample that, as a whole, favours compounds with a hit. Of some 79,000 tested, about 15% had one in any assay. Values without a mark were called inactive. Active and inactive are the calls of the source. Rule as the data show it: active = growth inhibition above about 70%; inactive = the rest.

Take `C=C1C(C)C2C(Cc3ccccc3)NC(=O)C23C(OC(C)=O)/C=C/C(C)(O)CC(C)C/C=C/C3C1O` (stereo not given): the growth inhibition in experiment [1] (setting [7]) is 85% (active); in experiment [1] (setting [8]), 98% (active); in experiment [1] (at 50.0 µM), 91.5% (active); in experiment [2] (setting [7]), 94% (active); in experiment [2] (setting [8]) it was 99% (active); in experiment [2] (at 50.0 µM), 92.5% (active). The growth inhibition in experiment [3] (setting [7]) is 86% (active); in experiment [3] (setting [8]), 99% (active); in experiment [3] (at 50.0 µM), 91.5% (active); in experiment [4] (setting [7]) it was 86% (active); in experiment [4] (setting [8]), 97% (active); in experiment [4] (at 50.0 µM) it was 90.7% (active). The growth inhibition in experiment [5] (setting [7]) is 92% (active); in experiment [5] (setting [8]), 99% (active); in experiment [5] (at 50.0 µM), 90.9% (active); in experiment [6] (setting [7]) it was 95% (active); in experiment [6] (setting [8]) it was 99% (active); in experiment [6] (at 50.0 µM), 89.4% (active).

Turning to `O=[N+]([O-])c1c[c]([Hg][Cl])c(O)[c]([Hg][Cl])c1`, the growth inhibition in experiment [1] (setting [7]) was 44%; in experiment [1] (setting [8]), 99% (active); in experiment [1] (at 50.0 µM), 88.7% (active); in experiment [2] (setting [7]) it was 52%; in experiment [2] (setting [8]) it was 99% (active); in experiment [2] (at 50.0 µM), 92.4% (active). For the same molecule, the growth inhibition was 100% (active) in experiment [3] (setting [7]); 78% (active) in experiment [3] (setting [8]); 92.4% (active) in experiment [3] (at 50.0 µM); 94% (active) in experiment [4] (setting [7]); 97% (active) in experiment [4] (setting [8]); 91% (active) in experiment [4] (at 50.0 µM). Moreover, the growth inhibition was 99% (active) in experiment [5] (setting [7]); 91% (active) in experiment [5] (setting [8]); 90.1% (active) in experiment [5] (at 50.0 µM); 41% in experiment [6] (setting [7]); 99% (active) in experiment [6] (setting [8]); 89.2% (active) in experiment [6] (at 50.0 µM).

Regarding `O=C(O)C(F)(F)C(F)(F)C(=O)O`, the growth inhibition in experiment [1] (setting [7]) is 8%; in experiment [1] (setting [8]), -3%; in experiment [1] (at 50.0 µM), 0.35%; in experiment [2] (setting [7]), 3%; in experiment [2] (setting [8]) it was 0%; in experiment [2] (at 50.0 µM), -1.4%. The growth inhibition in experiment [3] (setting [7]) was -5%; in experiment [3] (setting [8]), -2%; in experiment [3] (at 50.0 µM), 4.8%; in experiment [4] (setting [7]), 6%; in experiment [4] (setting [8]) it was 1%; in experiment [4] (at 50.0 µM), -16.1%. The growth inhibition in experiment [5] (setting [7]) is 5%; in experiment [5] (setting [8]), 26%; in experiment [5] (at 50.0 µM) it was -3.15%; in experiment [6] (setting [7]), 5%; in experiment [6] (setting [8]) it was -2%; in experiment [6] (at 50.0 µM) it was 5.25%.

In the case of `CC(C)=CCC/C(C)=C/CC/C(C)=C/Cc1c(O)c2ccccc2oc1=O`, the growth inhibition is 16% in experiment [1] (setting [7]); 94% (active) in experiment [1] (setting [8]); 89% (active) in experiment [1] (at 50.0 µM); 5% in experiment [2] (setting [7]); 97% (active) in experiment [2] (setting [8]); 91.5% (active) in experiment [2] (at 50.0 µM). The growth inhibition is 7% in experiment [3] (setting [7]); 95% (active) in experiment [3] (setting [8]); 89.7% (active) in experiment [3] (at 50.0 µM); 29% in experiment [4] (setting [7]); 96% (active) in experiment [4] (setting [8]); 89.2% (active) in experiment [4] (at 50.0 µM). Further, the growth inhibition was -11% in experiment [5] (setting [7]); 95% (active) in experiment [5] (setting [8]); 88.3% (active) in experiment [5] (at 50.0 µM); -21% in experiment [6] (setting [7]); 98% (active) in experiment [6] (setting [8]); 89.2% (active) in experiment [6] (at 50.0 µM).

With `CCCCCCC(=O)[O][Hg][c]1ccccc1`, the growth inhibition is 99% (active) in experiment [1] (setting [7]); 99% (active) in experiment [1] (setting [8]); 99.3% (active) in experiment [1] (at 50.0 µM); 100% (active) in experiment [2] (setting [7]); 100% (active) in experiment [2] (setting [8]); 99.7% (active) in experiment [2] (at 50.0 µM). For the same molecule, the growth inhibition in experiment [3] (setting [7]) is 100% (active); in experiment [3] (setting [8]), 100% (active); in experiment [3] (at 50.0 µM) it was 99.7% (active); in experiment [4] (setting [7]), 99% (active); in experiment [4] (setting [8]), 99% (active); in experiment [4] (at 50.0 µM), 99% (active). The growth inhibition in experiment [5] (setting [7]) was 99% (active); in experiment [5] (setting [8]), 99% (active); in experiment [5] (at 50.0 µM), 99.4% (active); in experiment [6] (setting [7]) it was 100% (active); in experiment [6] (setting [8]), 99% (active); in experiment [6] (at 50.0 µM) it was 99.7% (active).

Turning to `Nc1ccc([As]=[As]c2ccc(N)cc2)cc1` (stereo not given), the growth inhibition is -14% in experiment [1] (setting [7]); 71% (active) in experiment [1] (setting [8]); 73.7% (active) in experiment [1] (at 50.0 µM); 2% in experiment [2] (setting [7]); 91% (active) in experiment [2] (setting [8]); 96.6% (active) in experiment [2] (at 50.0 µM). The growth inhibition is -16% in experiment [3] (setting [7]); 68% in experiment [3] (setting [8]); 50.2% in experiment [3] (at 50.0 µM); 2% in experiment [4] (setting [7]); 67% in experiment [4] (setting [8]); 91.2% (active) in experiment [4] (at 50.0 µM). The growth inhibition in experiment [5] (setting [7]) is 3%; in experiment [5] (setting [8]), 91% (active); in experiment [5] (at 50.0 µM), 97.2% (active); in experiment [6] (setting [7]), -1%; in experiment [6] (setting [8]) it was 86% (active); in experiment [6] (at 50.0 µM), 90.8% (active).

In the case of `CN(Cc1ccccc1)CC(O)c1cccc(I)c1` (stereo not given), the growth inhibition in experiment [1] (setting [7]) is -3%; in experiment [1] (setting [8]), 18%; in experiment [1] (at 50.0 µM), 49.5%; in experiment [2] (setting [7]), -3%; in experiment [2] (setting [8]) it was 9%; in experiment [2] (at 50.0 µM) it was 11.3%. For the same molecule, the growth inhibition in experiment [3] (setting [7]) was -2%; in experiment [3] (setting [8]) it was 36%; in experiment [3] (at 50.0 µM) it was 51.6%; in experiment [4] (setting [7]), 1%; in experiment [4] (setting [8]), 11%; in experiment [4] (at 50.0 µM), 31.6%. The growth inhibition was 0% in experiment [5] (setting [7]); 35% in experiment [5] (setting [8]); 56.2% in experiment [5] (at 50.0 µM); -4% in experiment [6] (setting [7]); 24% in experiment [6] (setting [8]); 27.2% in experiment [6] (at 50.0 µM).

For `[O-][n+]1ccccc1S`, the growth inhibition is 99% (active) in experiment [1] (setting [7]); 99% (active) in experiment [1] (setting [8]); 99.4% (active) in experiment [1] (at 50.0 µM); 100% (active) in experiment [2] (setting [7]); 100% (active) in experiment [2] (setting [8]); 99.7% (active) in experiment [2] (at 50.0 µM). The growth inhibition in experiment [3] (setting [7]) is 100% (active); in experiment [3] (setting [8]), 99% (active); in experiment [3] (at 50.0 µM), 99.7% (active); in experiment [4] (setting [7]) it was 99% (active); in experiment [4] (setting [8]), 99% (active); in experiment [4] (at 50.0 µM), 99.2% (active). The growth inhibition in experiment [5] (setting [7]) is 99% (active); in experiment [5] (setting [8]), 99% (active); in experiment [5] (at 50.0 µM), 99.3% (active); in experiment [6] (setting [7]) it was 99% (active); in experiment [6] (setting [8]) it was 99% (active); in experiment [6] (at 50.0 µM) it was 99.5% (active).

As to `Nc1ccccc1O.O.O=C(O)C1[O][Sb][O]C1C(=O)O` (stereo not given), the growth inhibition is 19% in experiment [1] (setting [7]); 33% in experiment [1] (setting [8]); 55.5% in experiment [1] (at 50.0 µM); 26% in experiment [2] (setting [7]); 23% in experiment [2] (setting [8]); 53.5% in experiment [2] (at 50.0 µM). Moreover, the growth inhibition in experiment [3] (setting [7]) is 12%; in experiment [3] (setting [8]), 25%; in experiment [3] (at 50.0 µM) it was 27.2%; in experiment [4] (setting [7]) it was 10%; in experiment [4] (setting [8]), 20%; in experiment [4] (at 50.0 µM), 33.3%. The growth inhibition in experiment [5] (setting [7]) was 37%; in experiment [5] (setting [8]) it was 61%; in experiment [5] (at 50.0 µM) it was 82.4% (active); in experiment [6] (setting [7]), 37%; in experiment [6] (setting [8]) it was 55%; in experiment [6] (at 50.0 µM), 59.4%.

Take `CC(C)CC[CH2][Pb]([CH2]CCC(C)C)([CH2]CCC(C)C)[O]C(=O)C(Cl)(Cl)Cl`: the growth inhibition was 14% in experiment [1] (setting [7]); 98% (active) in experiment [1] (setting [8]); 99.1% (active) in experiment [1] (at 50.0 µM); 8% in experiment [2] (setting [7]); 99% (active) in experiment [2] (setting [8]); 98.9% (active) in experiment [2] (at 50.0 µM). For the same molecule, the growth inhibition is 17% in experiment [3] (setting [7]); 94% (active) in experiment [3] (setting [8]); 98.4% (active) in experiment [3] (at 50.0 µM); -1% in experiment [4] (setting [7]); 95% (active) in experiment [4] (setting [8]); 98.8% (active) in experiment [4] (at 50.0 µM). In addition, the growth inhibition in experiment [5] (setting [7]) is 2%; in experiment [5] (setting [8]) it was 98% (active); in experiment [5] (at 50.0 µM), 99% (active); in experiment [6] (setting [7]) it was 6%; in experiment [6] (setting [8]) it was 94% (active); in experiment [6] (at 50.0 µM) it was 98.7% (active).
